PubChem BioAssay (NCI)
About 79,000 compounds went through this panel and 15% of them were active in at least one assay; those are over-represented in the sample as a whole. Active and inactive are the calls of the source. Rule as the data show it: active = growth inhibition above about 70%; inactive = the rest.

Legend:
[1] = NCI Yeast Anticancer Drug Screen. Data for the rad52 strain (AID 147);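 also: 0% = growth of vehicle-treated control cultures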; conditions: S. cerevisiae rad52 mutant growth inhibition, hits give high values
How it was run: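 Growth of repair-deficient yeast cells was compared between compound-treated and vehicle-treated cultures to give percent inhibition.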

[2] = NCI Yeast Anticancer Drug Screen. Data for the wt1 strain (AID 149);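 also: 0% = growth of vehicle-treated wt1 cultures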; conditions: S. cerevisiae wt1 strain (SPY 50644) growth inhibition, hits give high values
How it was run: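 Vehicle-normalised growth inhibition; strain wt1; compound exposure.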

[3] = NCI Yeast Anticancer Drug Screen. Data for the rad50EPP+ strain (AID 151);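 also: 0% = growth of vehicle-treated control cultures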; conditions: S. cerevisiae rad50 mutant strain, hits give high values
How it was run: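 Measured: growth inhibition of rad50EPP+ yeast. Reference: vehicle-treated controls. Screen uses strains with defined genetic alterations in DNA damage repair or cell cycle control.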

[4] = NCI Yeast Anticancer Drug Screen. Data for the mgt1 strain (AID 153); conditions: S. cerevisiae mgt1 mutant growth inhibition, hits give high values
How it was run: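 Compounds were applied to mgt1 mutant yeast, and growth was then compared against vehicle-treated control cultures to give percent inhibition.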

[5] = NCI Yeast Anticancer Drug Screen. Data for the rad50 strain (AID 155);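 also: 0% = growth of vehicle-only cultures of the same strain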; conditions: S. cerevisiae rad50 strain growth inhibition, hits give high values
How it was run: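 A DNA repair-deficient yeast mutant serves as the test organism; compound-induced growth inhibition is calculated against vehicle-treated cells.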

[6] = NCI Yeast Anticancer Drug Screen. Data for the mec2-1 strain (AID 157); conditions: S. cerevisiae mec2-1 strain, hits give high values
How it was run: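 Compounds were applied to mec2-1 yeast cells. Their growth was then compared with that of vehicle-treated cultures to give growth inhibition.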

[7] = NCI Yeast Anticancer Drug Screen. Data for the rad14 strain (AID 159);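 also: 0% = growth of vehicle-treated control cultures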; conditions: S. cerevisiae rad14 strain growth inhibition, hits give high values
How it was run: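 Vehicle-treated cultures served as the baseline for growth inhibition of a DNA repair-mutant yeast strain exposed to each compound.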

[8] = NCI Yeast Anticancer Drug Screen. Data for the sgs1 mgt1 strain (AID 161);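 also: 0% = growth of cultures given vehicle only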; conditions: S. cerevisiae sgs1 mgt1 strain, hits give high values
How it was run: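 Growth of a repair-deficient yeast mutant was monitored after compound treatment and expressed as inhibition relative to vehicle-treated cultures.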

[9] = NCI Yeast Anticancer Drug Screen. Data for the CLN2oe strain (AID 163);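 also: 0% = growth of vehicle-only control cultures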; conditions: S. cerevisiae CLN2oe strain, hits give high values
How it was run: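 Cells of an engineered yeast line with disturbed cell-cycle regulation are treated with compound. Inhibition of growth is then calculated relative to the vehicle-treated reference.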

[10] = NCI Yeast Anticancer Drug Screen. Data for the cln2 rad14 strain (AID 165);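 also: 0% = growth equal to vehicle treated cultures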; conditions: S. cerevisiae cln2 rad14 strain, hits give high values
How it was run: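 Strain: cln2 rad14 yeast, altered in cell cycle control and DNA damage repair. Read-out: growth inhibition vs vehicle.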

[11] = NCI Yeast Anticancer Drug Screen. Data for the bub3 strain (AID 167); conditions: S. cerevisiae bub3 mutant strain, hits give high values
How it was run: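 Inhibition values come from growth of compound-treated mutant yeast normalised to vehicle-treated controls.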

[12] = NCI Yeast Anticancer Drug Screen. Data for the wt2 strain (AID 169);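 also: 0% = growth of vehicle-treated yeast cultures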; conditions: S. cerevisiae wt2 strain growth inhibition, hits give high values
How it was run: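 Growth of compound-treated yeast is measured and expressed as inhibition relative to vehicle-only controls.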

[13] = NCI Yeast Anticancer Drug Screen. Data for the mlh1 strain (AID 171);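 also: 0% = growth of vehicle-treated control cultures of the same strain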; conditions: S. cerevisiae mlh1 strain growth inhibition, hits give high values
How it was run: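 Test agents were incubated with yeast bearing a defined DNA damage repair or cell cycle control alteration; values are growth inhibition normalised to vehicle-treated cultures.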

[14] = NCI Yeast Anticancer Drug Screen. Data for the sgs1 strain (AID 173);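 also: 0% = growth of vehicle-only control cultures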; conditions: S. cerevisiae sgs1 mutant, hits give high values
How it was run: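 Strain with an altered DNA repair or cell cycle pathway exposed to compound. Growth then measured. Value = inhibition versus vehicle control.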

[15] = NCI Yeast Anticancer Drug Screen. Data for the mlh1 rad18 strain (AID 175); conditions: S. cerevisiae mlh1 rad18 strain growth inhibition, hits give high values
How it was run: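 A repair-deficient yeast strain is exposed to test compound, and growth is scored relative to vehicle-treated controls.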

[16] = NCI Yeast Anticancer Drug Screen. Data for the rad18 strain (AID 177); conditions: S. cerevisiae rad18 mutant growth inhibition, hits give high values
How it was run: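 DNA-repair-defective yeast; compound treatment; growth inhibition scored against vehicle.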

[17] = at 5.0 µM (retest, dose inferred, filed as 0.5)
[18] = at 50.0 µM (retest, dose inferred, filed as 5.0)

Measured: growth inhibition

CCC(C)(C)c1ccc(Oc2ccccc2)c(N)c1
active: [1]; at 11.0 µM 96% | [1]; at 33.0 µM 99% | [1]; at 100.0 µM 98% | [2]; at 11.0 µM 97% | [2]; at 33.0 µM 99% | [2]; at 100.0 µM 98% | [3]; at 33.0 µM 84% | [3]; at 100.0 µM 90% | [4]; at 11.0 µM 96% | [4]; at 33.0 µM 99% | [4]; at 100.0 µM 99% | [5]; at 11.0 µM 94% | [5]; at 33.0 µM 98% | [5]; at 50.0 µM 90.5% | [5]; at 100.0 µM 99% | [6]; at 11.0 µM 96% | [6]; at 33.0 µM 99% | [6]; at 50.0 µM 93.2% | [6]; at 100.0 µM 99% | [7]; at 11.0 µM 97% | [7]; at 33.0 µM 99% | [7]; at 100.0 µM 99% | [8]; [18] 97% | [8]; at 50.0 µM 93.5% | [9]; at 11.0 µM 96% | [9]; at 33.0 µM 99% | [9]; at 100.0 µM 97% | [10]; [18] 99% | [10]; at 50.0 µM 92.3% | [11]; at 11.0 µM 95% | [11]; at 33.0 µM 99% | [11]; [18] 99% | [11]; at 50.0 µM 92.3% | [11]; at 100.0 µM 98% | [12]; at 11.0 µM 97% | [12]; at 33.0 µM 99% | [12]; at 100.0 µM 99% | [13]; at 11.0 µM 95% | [13]; at 33.0 µM 98% | [13]; at 100.0 µM 98% | [14]; at 11.0 µM 94% | [14]; at 33.0 µM 99% | [14]; at 100.0 µM 98% | [15]; at 50.0 µM 91.2% | [16]; at 11.0 µM 94% | [16]; at 33.0 µM 99% | [16]; at 100.0 µM 97%
inactive: [1]; at 1.2 µM -21% | [1]; at 3.7 µM -4% | [2]; at 1.2 µM -15% | [2]; at 3.7 µM -12% | [3]; at 1.2 µM 3% | [3]; at 3.7 µM 36% | [3]; at 11.0 µM 66% | [4]; at 1.2 µM -16% | [4]; at 3.7 µM -1% | [5]; at 1.2 µM -33% | [5]; at 3.7 µM -6% | [5]; [17] 42% | [5]; [18] 51% | [6]; at 1.2 µM -40% | [6]; at 3.7 µM -24% | [6]; [17] 44% | [6]; [18] 50% | [7]; at 1.2 µM -2% | [7]; at 3.7 µM 13% | [8]; [17] 2% | [9]; at 1.2 µM -22% | [9]; at 3.7 µM -2% | [10]; [17] 62% | [11]; at 1.2 µM -10% | [11]; at 3.7 µM -6% | [11]; [17] 36% | [12]; at 1.2 µM -17% | [12]; at 3.7 µM 0% | [13]; at 1.2 µM -30% | [13]; at 3.7 µM -18% | [14]; at 1.2 µM -17% | [14]; at 3.7 µM 6% | [15]; [17] 39% | [15]; [18] 45% | [16]; at 1.2 µM -31% | [16]; at 3.7 µM -7%

COc1ccc(/C=C2\SC(=S)N(/C=C3\C(=O)N(c4ccccc4)N=C3C)C2=O)cc1OC
inactive: [1]; at 1.2 µM 3% | [1]; at 3.7 µM 8% | [1]; at 11.0 µM 25% | [1]; at 33.0 µM 64% | [2]; at 1.2 µM 3% | [2]; at 3.7 µM 5% | [2]; at 11.0 µM 11% | [2]; at 33.0 µM 48% | [3]; at 1.2 µM -1% | [3]; at 3.7 µM 6% | [3]; at 11.0 µM 24% | [3]; at 33.0 µM 55% | [3]; at 100.0 µM 58% | [4]; at 1.2 µM 1% | [4]; at 3.7 µM 3% | [4]; at 11.0 µM 27% | [5]; at 1.2 µM -5% | [5]; at 3.7 µM -10% | [5]; [17] 5% | [5]; at 11.0 µM 9% | [5]; at 33.0 µM 61% | [5]; [18] 51% | [5]; at 50.0 µM 63.4% | [6]; at 1.2 µM 3% | [6]; at 3.7 µM 4% | [6]; [17] -7% | [6]; at 11.0 µM 18% | [6]; at 33.0 µM 65% | [6]; [18] 52% | [7]; at 1.2 µM 3% | [7]; at 3.7 µM 4% | [7]; at 11.0 µM 26% | [7]; at 33.0 µM 66% | [8]; [17] -4% | [9]; at 1.2 µM -18% | [9]; at 3.7 µM -9% | [9]; at 11.0 µM 3% | [9]; at 33.0 µM 58% | [10]; [17] -5% | [10]; [18] 61% | [10]; at 50.0 µM 50.8% | [11]; at 1.2 µM -2% | [11]; at 3.7 µM 0% | [11]; [17] 5% | [11]; at 11.0 µM 11% | [11]; at 33.0 µM 42% | [11]; [18] 17% | [11]; at 50.0 µM 67.6% | [11]; at 100.0 µM 65% | [12]; at 1.2 µM -2% | [12]; at 3.7 µM 2% | [12]; at 11.0 µM 26% | [13]; at 1.2 µM 0% | [13]; at 3.7 µM 3% | [13]; at 11.0 µM 25% | [14]; at 1.2 µM 4% | [14]; at 3.7 µM 15% | [14]; at 11.0 µM 42% | [15]; [17] 7% | [15]; [18] 67% | [16]; at 1.2 µM 5% | [16]; at 3.7 µM 17% | [16]; at 11.0 µM 37% | [16]; at 33.0 µM 68%
active: [1]; at 100.0 µM 77% | [2]; at 100.0 µM 76% | [4]; at 33.0 µM 79% | [4]; at 100.0 µM 89% | [5]; at 100.0 µM 71% | [6]; at 50.0 µM 73.2% | [6]; at 100.0 µM 80% | [7]; at 100.0 µM 74% | [8]; [18] 83% | [8]; at 50.0 µM 79.2% | [9]; at 100.0 µM 71% | [12]; at 33.0 µM 82% | [12]; at 100.0 µM 89% | [13]; at 33.0 µM 81% | [13]; at 100.0 µM 88% | [14]; at 33.0 µM 86% | [14]; at 100.0 µM 90% | [15]; at 50.0 µM 76.2% | [16]; at 100.0 µM 74%
